# Measurements taken from PubChem BioAssay.
# A number with no mark means an inactive call. Active and inactive are the calls of the source.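 How the source made its calls: active means thallium flux through the channel raised or lowered by more than 3 SD from vehicle-only wells, actives on both sides; inactive means the rest.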
# Tests used:
# Assay in all cases: modulators of BK channel variants, profiling panel, selectivity assay, cell-based, U2OS BacMam, thallium flux, beta subunits (AID 1259406);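 further: initial slope of Thallos dye fluorescence rise after thallium is added; log ratio against the mean of 0.3% DMSO vehicle wells on the same plate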
# F380Y = details: at 30 µM
# F380Y/beta1 = details: at 30 µM
# F380Y/beta2Delta = details: at 30 µM
# F380Y/beta4 = details: at 30 µM
# [1] = target: Calcium-activated potassium channel subunit alpha-1 (Homo sapiens) + Leucine-rich repeat-containing protein 26 (Homo sapiens) (UniProt Q12791+Q2I0M4); details: F380Y/Slo1WT/gamma1, at 30 µM
# Sequence of Calcium-activated potassium channel subunit alpha-1 (Homo sapiens) + Leucine-rich repeat-containing protein 26 (Homo sapiens) (Q2I0M4 whole entry, looked up, one chain of several): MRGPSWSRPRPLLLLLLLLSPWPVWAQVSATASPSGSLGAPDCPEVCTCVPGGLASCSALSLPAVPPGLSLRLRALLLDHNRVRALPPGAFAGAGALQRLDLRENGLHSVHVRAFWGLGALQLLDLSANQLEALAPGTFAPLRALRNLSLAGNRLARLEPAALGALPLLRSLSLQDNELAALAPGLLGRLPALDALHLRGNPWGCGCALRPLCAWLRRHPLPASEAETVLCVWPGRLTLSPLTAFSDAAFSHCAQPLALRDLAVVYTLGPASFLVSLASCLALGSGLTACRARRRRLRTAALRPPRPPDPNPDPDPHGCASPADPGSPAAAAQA
# R275C = details: at 30 µM
# R275C/beta1 = details: at 30 µM
# R275C/beta2Delta = details: at 30 µM
# R275C/beta4 = details: at 30 µM
# R275C/Slo1WT/beta2 = details: at 30 µM
Structure (SMILES),log fold change Tl+ flux (F380Y),log fold change Tl+ flux (F380Y/beta1),log fold change Tl+ flux (F380Y/beta2Delta),log fold change Tl+ flux (F380Y/beta4),log fold change Tl+ flux [1],log fold change Tl+ flux (R275C),log fold change Tl+ flux (R275C/beta1),log fold change Tl+ flux (R275C/beta2Delta),log fold change Tl+ flux (R275C/beta4),log fold change Tl+ flux (R275C/Slo1WT/beta2)
CC(=O)C(=CN(C)C)Sc1ccc(Cl)cc1,0.0299,-0.000152,0.00502,0.000556,0.0115,0.0269,0.0366,0.0244,0.0484,-0.0118
O=C(c1ncoc1-c1ccccc1)N(Cc1ccccn1)Cc1ccccn1,0.0015,0.0293,-0.0298,0.051,-0.0237,-0.0056,0.0298,0.0379,0.0394,0.033
Cc1c(C)c(C)c(C(=O)c2ccccc2C(=O)NN)c(C)c1C,0.0326,0.0715,0.00841,0.0586,0.0596,0.02,0.144 (active),0.0153,0.0879 (active),0.00811
CC(C)n1c(SCC(=O)c2ccccc2)nc2cc(Cl)ccc21,-0.0377,-0.0145,-0.0247,-0.709 (active),-1.05 (active),-0.667 (active),-0.35 (active),-0.0838 (active),-0.0424,-0.173 (active)
CCc1nc2ccccc2nc1N1CCN(S(=O)(=O)c2ccc(Cl)cc2)CC1,-0.00553,-0.0118,-0.00426,-0.00719,-1.3e-05,0.0269,0.0201,-0.0214,0.00696,-0.0158
CN1c2ccccc2C(C)(C)C12C=Cc1cc(Br)cc([N+](=O)[O-])c1O2 (stereo not given),0.0436,0.162 (active),0.0613,0.00641,0.0283,0.00244,0.132 (active),0.0868 (active),0.0424,-0.0665
Nc1ccc(Cl)cc1-c1nc2ccccc2[nH]1,-0.0882,-0.0427,-0.0974,-0.0939 (active),-0.0918,-0.0721,-0.112 (active),-0.0678,-0.0366,0.00169
Cc1nn(Cc2nnc(-c3cc(C(F)(F)F)cc(C(F)(F)F)c3)o2)c(C)c1Br,-0.000532,-0.0352,-0.0793,-0.0305,-0.0495,-0.0117,-0.0379,-0.0199,0.00363,0.0313
CCCCCCCCCCCCSC(=S)NCC1CCCO1 (stereo not given),0.0353,0.0262,0.0128,0.0306,0.0128,-0.00711,-0.0124,0.0322,-0.00355,-0.00192
O=C1C(=Cc2cc(-c3ccccc3)c(C(F)(F)F)s2)CSc2ccc(Cl)cc21,0.00549,0.0168,0.0287,-0.022,-0.0261,-0.00201,-0.0099,-0.0048,0.0191,0.0572
CC(c1ccccc1)n1c(SCc2cc(=O)oc3cc(O)ccc23)n[nH]c1=O (stereo not given),-0.0609,0.00559,0.0151,0.0558,0.0977,0.0366,0.0338,0.123 (active),0.102 (active),-0.0189
CCCn1c(=O)c(Br)cn(-c2ccccc2C)c1=O,-0.00732,-0.0448,-0.0565,0.00537,-0.011,0.0371,0.0334,-0.00562,0.00534,0.0347
O=[N+]([O-])c1ccc(N2CCSCC2)cc1O,-0.0426,-0.0279,-0.0262,0.012,0.0289,-0.00302,-0.0429,-0.0453,-0.0292,0.0333
Cc1cc(NC(=O)Nc2nc(-c3ccc(C)c(Cl)c3)c(C)s2)c(C(F)(F)F)o1,0.0531,0.0378,0.0304,-0.0149,0.0333,0.0173,-0.0274,0.015,0.0593,0.0144
Cc1cc(Nc2ccc(F)cc2F)nc(SCc2c(Cl)cccc2Cl)n1,-0.0282,-0.0344,-0.0422,-0.123 (active),-0.039,-0.0547,-0.0316,-0.000965,-0.0113,-0.0702
O=C(Cn1ccc(C(F)(F)F)n1)c1ccc(Cl)cc1,0.0102,0.0189,-0.0159,0.0229,-0.00441,0.00925,0.0122,-0.0132,0.0276,0.0269
